NADH enzymes – blocks coupling enzymes of NAD/NADH assays. coupled PK/LDH NADH assays, four targets. AID 774. actives 0.02% (n = 65,000). IC50, µM (top dose mostly 10 µM), for inactives: top-dose inhibition;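 active = single-dose screening hits from any of four coupled enzyme assays that gave an IC50 when retested across doses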;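 also: the DPM-DC format reads NADH fluorescence rather than 340 nm absorbance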
Fluor 339 460 – intrinsic fluorescence of library compounds, ex339/em460 – biochemical, MLSMR library, data from DPM-DC assay, artefact control, profiling panel; fluorescence fold increase at 10 µM; compound autofluorescence, ex339/em460 nm, NADH buffer; hits give high values; 1 = no-compound wells, NADH background; actives 5.5% (n = 65,000); AID 709;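 active = at 10 µM, mean starting fluorescence two-fold or more over control wells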;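 also: signal is the first read of a kinetic run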
A340 absorber – compounds absorbing at 340 nm; compound absorbance at 340 nm, fold over control; fold change at 10 µM; 65,000 tested, under 10 active;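 active = at 10 µM dose, initial 340 nm absorbance at least 2 fold that of control wells; inactive = change under 2 fold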;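 also: initial absorbance extrapolated from kinetic A340 decline of NADH oxidation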
Spn MK inh – S. pneumoniae mevalonate kinase inhibition; purified MK, PK/LDH-coupled NADH absorbance 340 nm; inhibition, % at 10 µM; actives 0.48% (n = 65,000);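 active = ranked among the strongest by inhibition in the single 10 µM screen, a fixed top-ranked set picked for dose follow-up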
DPM-DC inhibit – inhibitors of Streptococcus pneumoniae diphosphomevalonate decarboxylase | actives 0.49% (n = 65,000) | purified DPM-DC, PK/LDH coupled NADH fluorescence | calls only at 10 µM | AID 556;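 active = the 320 compounds with the highest percent inhibition in the single-dose primary screen, excluding strongly autofluorescent ones, cut at about 32% in these data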;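 also: kinetic rate of NADH fluorescence loss reporting ADP formed by the decarboxylase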
Spn PMK inh – S. pneumoniae PMK inhibition | purified PMK, PK/LDH-coupled NADH absorbance 340 nm | inhibition, % at 10 µM | actives 0.49% (n = 65,000) | AID 539;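 active = top-ranked compounds by inhibition in the single 10 µM screen, taking a fixed number of the strongest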;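 also: 0% = full reaction with DMSO carrier and 100% = background rate without enzyme reaction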
* marks the source's active call; other numbers are inactive results; i = inactive; nt = no result given; + = active, no number; [ ] = remark or other dose. The list is not random: actives were taken first. Their share in the collection is about 6.8%.

SMILES	NADH enzymes	Fluor 339 460	A340 absorber	Spn MK inh	DPM-DC inhibit	Spn PMK inh
Cc1c(C)c2cc(Cl)c(O)c(CN3CCCCC3)c2oc1=O	1%	2.5*	1	0	nt	7
Cc1ccc2cc3cc(C(=O)NCc4ccc5c(c4)OCO5)oc3nc2c1	2%	5.2*	1.1	2	nt	1
Cc1nc2ncnn2c(C)c1Cc1ccc(Cl)cc1F	3%	1.1	1	8	i	1
Nc1nc2nccc(-c3ccc(Cl)cc3)n2n1	12%	3.8*	1.1	7	nt	17
CCc1nnc(NC(=O)C2CCN(c3nc(C)cc(C)n3)CC2)s1	11%	1.4	0.98	10	i	14
COc1ccc(C(=O)Nc2nccs2)cc1OC	4%	1.1	1.1	3	i	10
COc1ccc(CN/C(C)=C(/C#N)C(N)=O)cc1OC	6%	0.99	1	6	i	11
Cc1cc(C(=O)NCCCN2CCOCC2)n(-c2ccccc2)n1	1%	1	0.99	5	i	0
O=C(O)C1CCN(c2nc(-c3ccccc3)nc3c2oc2ccccc23)CC1	5%	1.2	1.1	10	i	6
OCC#CCSc1nnc(-c2ccccc2Br)o1	1%	1.1	0.99	5	i	7
CCOC(=O)c1c(C)[nH]c(C)c1C(=O)Cn1nnc(-c2ccccc2C)n1	0%	1.1	1	0	i	0
COc1ccc(OC)c(-n2c(-c3cccc(O)c3)n[nH]c2=S)c1	27%	1.2	1	66*	i	0
COCCCn1cnc2c(c1=O)c1nc3ccccc3nc1n2-c1ccccc1	11%	3.1*	1.1	6	i	11
Cc1ccc(-c2nc3ccccc3n3nnnc23)cc1	8%	3.8*	1.1	9	nt	7
NC(=O)c1oc2ccc(Cl)cc2c1N	9%	3.9*	1.1	7	nt	11
COc1ccc(C2=NOC(C(=O)NCCCN3CCOCC3)C2)cc1 (configuration not stated)	2%	1.1	0.99	0	i	3
CCCCCOC(=O)c1cc(=O)[nH]c2ccccc12	9%	2*	1.1	8	i	13
Cc1ccc(C)c(S(=O)(=O)N2CCN(CC(=O)NC(=O)NCc3ccccc3)CC2)c1	4%	1	0.99	0	i	13
CCOC(=O)c1[nH]c2cc3c(cc2c1NC(=O)CN1CCC(C)CC1)OCO3	5%	2.3*	1.1	9	nt	0
Cc1cc(=O)oc2cc(OCC(=O)NCCCN3CCOCC3)ccc12	8%	1.8	1.1	7	i	5
O/N=C1\CCC\C1=C/c1ccco1	15%	1.4	1.1	4	+	8
CC(OC(=O)c1cccs1)C(=O)NCC1CCCO1 (configuration not stated)	9%	0.99	0.99	0	i	25*
Cc1cc(-n2c(=O)c(C#N)cc3c(=O)n4cccc(C)c4nc32)no1	4%	4*	1	7	nt	0
OCCN(CCO)c1nc(N2CCCCC2)c2nc(N(CCO)CCO)nc(N3CCCCC3)c2n1	3%	2.2*	1	4	nt	2
CC(C)CCNC(=O)COc1ccc2c3c(c(=O)oc2c1)CCC3	15%	3.1*	1.1	6	i	18
SMILES	NADH enzymes	Fluor 339 460	A340 absorber	Spn MK inh	DPM-DC inhibit	Spn PMK inh
CC(=O)N1CCC2(CC1)CC(=O)c1cc(OCC(=O)NCc3ccc(C)cc3)ccc1O2	3%	3.5*	1	0	nt	12
O=C(NCc1n[nH]c(=S)n1-c1ccccc1)c1ccco1	17%	1.1	1	41*	i	9
O=C(c1ccco1)N1CCN(c2ncnc3c2[nH]c2ccc(Br)cc23)CC1	6%	1.7	1.1	10	i	9
COC(=O)C1=C(C)NC(C)=C(C(=O)OC)C1c1ccc(NC(C)=O)cc1	11%	2.1*	1.1	1	i	9
COc1ccccc1-c1nc(C#N)c(N2CCN(Cc3ccccc3)CC2)o1	18%	3.1*	1	12	i	13
O=C(OCCN1C(=O)c2ccccc2C1=O)c1cc(=O)[nH]c2ccccc12	7%	1.5	1.1	7	i	10
COc1cc2c(cc1OC)-c1cc(NC3CCCCCCC3)nc(=O)n1CC2	11%	2.4*	1.1	3	i	12
CCC(=O)Nc1ccc(C(=O)c2ccccc2)cc1	2%	1.1	1	0	i	5
COc1ccc2cc(CN(Cc3cccnc3)S(=O)(=O)c3ccccc3)c(=O)[nH]c2c1	11%	2*	1.1	7	i	11
Cc1c(S(=O)(=O)Nc2cccc(Cl)c2)c(=O)n(C)c(=O)n1C	18%	0.99	1.1	55*	i	0
COc1ccc(-c2c(C)oc3cc(O)cc(O)c3c2=O)cc1OC	3%	1.1	1.1	7	i	0
CCOC(=O)N1CCN(S(=O)(=O)c2ccc(C(=O)Nc3nc4ccccc4s3)cc2)CC1	11%	4.5*	1.1	8	nt	13
O=C(O)c1cc(-c2ccncc2)nc2ccc(S(=O)(=O)N3CCOCC3)cc12	3%	1.1	1.1	0	i	8
N#Cc1nc(COc2ccccc2)oc1N1CCN(Cc2ccccc2)CC1	5%	1.2	1	8	i	7
CSc1nnc2c3c4c(sc3nc(-n3nc(C)cc3C)n12)COC(C)(C)C4	2%	3*	1.1	3	i	0
CC1(C)CC(C)(O)P(=O)(c2ccccc2)O1 (configuration not stated)	14%	1.1	0.97	11	i	30*
O=c1c(C(c2nnnn2C2CCCCC2)N2CCCCC2)coc2ccc(Cl)cc12 (configuration not stated)	6%	1.2	1	0	i	19
COc1ccccc1NC(=O)N(CCCN1CCOCC1)Cc1cc2cc3c(cc2[nH]c1=O)OCO3	14%	3.5*	1.1	5	i	12
CCC(=O)Nc1c2c(nn1-c1ccc(OC)cc1)CS(=O)C2 (configuration not stated)	1%	1.1	1	2	i	2
Cc1oc(-c2cc(Cl)ccc2Cl)cc1-c1nn2c(C)nnc2s1	6%	1.1	1	0	i	18
CCOC(=O)c1cc2sccc2n1CC(=O)N1CCN(C(=O)c2ccco2)CC1	6%	1.1	0.98	15	i	3
N#Cc1c(N2CCCC2)nc(N)c2c(N)nc(N3CCCC3)cc12	2%	2.5*	0.97	3	nt	5
CN(C)S(=O)(=O)c1cccc(C(=O)N2CCc3ccccc32)c1	3%	1.1	1	5	i	3
Cn1c(=O)c2c(nc(SCCN3CCCCC3)n2Cc2ccccc2)n(C)c1=O	3%	1.1	1.1	3	i	7
Cc1ccc(S(=O)(=O)NCCCN2CCOCC2)c(C)c1	3%	1.1	1.1	10	i	0
Cc1ccc2nc(-c3ccc(S(=O)(=O)N4CCOCC4)cc3)cn2c1	4%	3*	1	9	nt	6

Source: PubChem BioAssay
